# This is part of a sample that, as a whole, favours compounds with a hit. Of some 83,000 tested, about 20% had one in any assay.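 96-well plates, one dose, 48 hours. Percent growth reported; active if below 10.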 The source made the active and inactive calls.
# System: SK-OV-3 ovarian
# Test: NCI-60 one-dose screen, 48 h (100 = growth as untreated, 0 = no growth, -100 = all killed)
# Settings: 10 µM
# Method: Growth inhibition of the SK-OV-3 human tumor cell line is measured as a screen for anti-cancer activity. Cells are grown in 96 well plates and exposed to the test compound for 48 hours. Compounds are tested at a single concentration, which is 10^-5 M for most compounds. The reported endpoint is percent growth (GI% or GIPRCNT), where numbers from 0 - 100% represent growth inhibition, and numbers from -100% - 0 represent cell death. For example, a value of 40 represents 60% growth inhibition. A value of 0 means no net growth occurred over the course of the experiment. A value of -40 indicates 40% of cells at the beginning of the experiment died by the end of the experiment. A value of -100 means all cells are dead at the end of the experiment.
# NCI-60 Human Tumor Cell Lines Screen was performed using the standard one-dose NCI protocol, which is described in more detail at https://dtp.cancer.gov/discovery_development/nci-60/default.htm.
# Compounds with GIPRCNT values below 10 were considered active. Activity score was based on GIPRCNT using the following formula: […]
# Score is 0 for GIPRCNT values of 100 or above, 50 for GIPRCNT values of 0, and 100 for GIPRCNT values of -100.
row,Structure (SMILES),growth
1,CC[C@@H](C(=O)[C@@H](C)[C@@H](O)[C@H](C)[C@@H]1O[C@@H]([C@@H](CC)C(=O)N(CC)CC)CC[C@@H]1C)C1O[C@]2(C=CC(=O)[C@]3(CC[C@@](C)([C@H]4CC[C@](O)(CC)[C@H](C)O4)O3)O2)[C@H](C)C[C@@H]1C (stereo not given in full),49.8% (inactive)
2,COc1cccc(C2C(C#N)=C(N)Oc3cc(N)ccc32)c1 (stereo not given),48.9% (inactive)
3,COc1cc(-c2nn(-c3cccc(NC(=O)NCCNS(=O)(=O)c4ccc(Cl)cc4)c3)cc2-c2ccncc2)ccc1Cl,19.3% (inactive)
4,CS(=O)(=O)c1nccc(-c2c(-c3cccc(O)c3)nc3sccn23)n1,95.6% (inactive)
5,C[C@@H](O)[C@H]1C(=O)N2C(C(=O)O)=C(SCCN=CN)C[C@H]12,2.23% (active)
6,CC[N+](CC)=c1ccc2nc3c(cc(NCc4ccccc4)c4ccccc43)oc-2c1,-8.74% (active)
7,O=C1/C=C/[C@@H](O)[C@@H]2C[C@@H](O)C[C@H]2/C=C/CCC[C@H](CCc2ccc(C(F)(F)F)cc2)O1,12.5% (inactive)
8,CC(=O)[C@@]12O[C@](C)(c3ccccc3)O[C@@H]1CC1C3CCC4=CC(=O)CC[C@]4(C)C3CC[C@@]12C (stereo not given in full),99.7% (inactive)
9,O=C1NC(=O)c2c(CCCSc3nc4ccccc4c(=O)n3CCc3ccccc3)cccc21,86.2% (inactive)
10,O=C(CSc1nnc(-c2cccnc2SCc2ccccc2)o1)Nc1nc(Cl)cc(Cl)n1,110% (inactive)
11,Cc1ccc(N=Nc2ccccc2)cc1,89.4% (inactive)
12,CC(C)(C)OC(=O)N1CCc2c(sc3ncnc(N/N=C/c4ccccc4Br)c23)C1,114% (inactive)
13,O=C1/C=C/[C@@H](O)[C@@H]2C[C@@H](O)C[C@H]2/C=C/CCC[C@@H](C(F)(F)F)O1,96% (inactive)
14,COc1ccc([C@H]2[C@H](C(=O)Nc3cccnc3)c3ccccc3C(=O)N2c2ccccc2)cc1,96.4% (inactive)
15,Cc1c[nH]c(=O)n(Cc2nnc(CCC(=O)c3nc4ccccc4[nH]3)o2)c1=O,-7.95% (active)
16,CCN1C(=O)CC(SC2CC(=O)N(CC)C2=O)C1=O (stereo not given),103% (inactive)
17,O=c1[nH]c(=O)n(C2C[C@H](O)[C@@H](CO)O2)cc1C(F)(F)F (stereo not given in full),109% (inactive)
18,NS(=O)(=O)Oc1ccc(NC(=O)C2CCCCCC2)cc1,99% (inactive)
19,Cc1ccc(C)c(COc2cc(NC(=O)c3ccc4c(c3)OCO4)ccc2N(C)S(C)(=O)=O)c1,-21% (active)
20,C=C/C(C)=C/C[C@]1(C)[C@H](C)[C@@H](OC(=O)CCC)[C@H](O)[C@@]23C(=C[C@H](OC)C[C@@H]12)[C@@H](OC(=O)CCC)O[C@H]3OC(C)=O,-89.7% (active)

row,Structure (SMILES),growth
1,Oc1ccc(-c2[nH]c3ccccc3c2-c2nc3ccccc3o2)cc1,72.9% (inactive)
2,CCOC(=O)C1=CSC2=NC3=C(CCC/C3=C\c3cc(OC)c(OC)c(OC)c3)C(c3cc(OC)c(OC)c(OC)c3)N12 (stereo not given),102% (inactive)
3,O=C(Nc1ccc(OCc2nnc(-c3ccc(Cl)cc3)o2)c(F)c1)Nc1ccc(Cl)c(C(F)(F)F)c1,35.2% (inactive)
4,CCCN1CN2C(=O)N3CN(CCC)CN4C(=S)N(C1)C2C34 (stereo not given),86.1% (inactive)
5,CCc1c2c(nc3ccc(OC(=O)N4CCC(N5CCCCC5)CC4)cc13)-c1cc3c(c(=O)n1C2)COC(=O)[C@]3(O)CC,25.9% (inactive)
6,COc1ccc(/C=C2\CCCC3=C2NC(N)=NC3c2ccc(OC)cc2)cc1 (stereo not given),78.3% (inactive)
7,CNC(=O)c1cn(C2CC2)c2cc(N3CCN(C(=O)c4cc(OC)c(OC)c(OC)c4)CC3)c(F)cc2c1=O,103% (inactive)
8,C=CCN(CC=C)C(=O)[C@H](CC)[C@@H]1CC[C@@H](C)[C@@H]([C@H](C)[C@@H](O)[C@@H](C)C(=O)[C@H](CC)C2O[C@]3(C=CC(=O)[C@]4(CC[C@@](C)([C@H]5CC[C@](O)(CC)[C@H](C)O5)O4)O3)[C@H](C)C[C@@H]2C)O1 (stereo not given in full),41% (inactive)
9,Cc1cc(C(C#N)c2ccc(Cl)cc2)c(Cl)cc1NC(=O)c1cc(I)cc(I)c1O (stereo not given),85.2% (inactive)
10,CSc1nc2c(c(=O)n1C)CN(Cc1ccccc1)C(=O)CN2,99% (inactive)
11,COC(=O)c1c[nH]c2cc(OC(C)C)c(OC(C)C)cc2c1=O,55.2% (inactive)
12,O=C(c1ccccc1)N(C(=O)c1ccccc1)N1CCCC1,109% (inactive)
13,COc1cc(/C=C2\CCCC3=C2N=C2SC(C)=CN2C3c2cc(OC)c(OC)c(OC)c2)cc(OC)c1OC (stereo not given),19.3% (inactive)
14,N#CCc1csc(Cc2ccccc2)n1,104% (inactive)
15,N#Cc1c(-c2ccc(Cl)cc2)csc1NC(=O)Nc1ccc(Cl)c(C(F)(F)F)c1,19.9% (inactive)
16,CC(=O)Nc1ccc(CC[C@H]2CCC/C=C/[C@@H]3C[C@H](O)C[C@H]3[C@H](O)/C=C/C(=O)O2)cc1,29.8% (inactive)
17,O=C1c2ccccc2C(=O)c2c1ccc(C(Br)Br)c2[N+](=O)[O-],88.1% (inactive)
18,C=C(NC(=O)C(=C)NC(=O)c1csc(C2=NC3c4csc(n4)C4NC(=O)c5csc(n5)C(C(C)(O)C(C)O)NC(=O)C5CSC(=N5)C(=CC)NC(=O)C(C(C)O)NC(=O)c5csc(n5)C3(CC2)NC(=O)C(C)NC(=O)C(=C)NC(=O)C(C)NC(=O)C(C(C)CC)NC2C=Cc3c(C(C)O)cc(nc3C2O)C(=O)OC4C)n1)C(N)=O (stereo not given),99.8% (inactive)
19,Nc1nc(N)c(N)c(Nc2ccc(CCO)cc2)n1,110% (inactive)
20,COc1cc2cc(Oc3ccc(NC(=O)c4ccc(Cl)c(C(F)(F)F)c4)cc3)c(C)nc2cc1OC,27.7% (inactive)
